Among the data in ChEMBL document CHEMBL3988442, “University of Dundee, Small-Polar-MMV Screening Library” (2021) are Percent Effect values, retold here.

Holding throughout (design): scale not given: direction of the effect not stated beside the values
The target of experiment [1] is Protein translocase subunit SecA (Escherichia coli (strain K12)) (UniProt P10408). Kind of experiment: Assay to Identify E. coli SecA ATPase Inhibitors. The following applies: 30 µM. In kind it is functional.
Experiment [2] has as its target T1, Ubiquitin-activating enzyme e1, putative (Leishmania donovani (strain BPK282A1)) (UniProt E9BSI1).
T1 sequence (whole entry): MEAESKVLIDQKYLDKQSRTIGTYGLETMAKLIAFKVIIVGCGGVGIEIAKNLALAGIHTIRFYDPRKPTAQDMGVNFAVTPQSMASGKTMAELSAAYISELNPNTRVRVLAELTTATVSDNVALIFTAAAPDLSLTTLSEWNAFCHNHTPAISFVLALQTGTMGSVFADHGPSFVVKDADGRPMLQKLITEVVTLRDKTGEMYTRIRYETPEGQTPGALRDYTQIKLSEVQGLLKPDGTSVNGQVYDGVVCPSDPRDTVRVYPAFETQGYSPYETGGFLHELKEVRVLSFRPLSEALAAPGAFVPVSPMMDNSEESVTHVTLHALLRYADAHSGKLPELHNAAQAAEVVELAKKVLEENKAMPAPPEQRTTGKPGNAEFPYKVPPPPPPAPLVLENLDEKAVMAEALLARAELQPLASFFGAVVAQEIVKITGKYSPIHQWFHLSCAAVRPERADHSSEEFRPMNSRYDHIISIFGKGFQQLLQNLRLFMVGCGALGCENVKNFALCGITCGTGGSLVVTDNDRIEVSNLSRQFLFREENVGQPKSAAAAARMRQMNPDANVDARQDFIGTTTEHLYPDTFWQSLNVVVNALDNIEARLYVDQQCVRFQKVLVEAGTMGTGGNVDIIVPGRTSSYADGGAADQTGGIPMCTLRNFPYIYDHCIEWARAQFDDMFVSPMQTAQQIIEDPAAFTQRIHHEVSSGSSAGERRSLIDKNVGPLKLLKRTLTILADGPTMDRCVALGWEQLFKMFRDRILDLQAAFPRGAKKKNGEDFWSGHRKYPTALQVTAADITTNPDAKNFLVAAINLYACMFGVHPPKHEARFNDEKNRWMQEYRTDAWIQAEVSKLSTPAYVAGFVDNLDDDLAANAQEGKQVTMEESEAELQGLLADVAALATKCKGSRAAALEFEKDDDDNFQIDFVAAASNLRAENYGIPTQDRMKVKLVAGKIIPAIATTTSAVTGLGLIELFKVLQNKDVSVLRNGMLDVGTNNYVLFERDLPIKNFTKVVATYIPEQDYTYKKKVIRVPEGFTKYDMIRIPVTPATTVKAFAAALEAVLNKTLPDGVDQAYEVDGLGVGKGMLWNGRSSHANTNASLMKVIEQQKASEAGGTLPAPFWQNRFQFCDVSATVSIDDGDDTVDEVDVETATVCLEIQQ
The experiment can be described thus: Leishmania donovani Ubiquitin Activating Enzyme (LdE1). It counts as functional. The following applies: 30 µM.

The target in experiment [3] is AMP-activated protein kinase, AMPK (Homo sapiens) (UniProt P54646+O43741+P54619+Q9UGJ0+Q9Y478+Q13131+Q9UGI9). Kind of experiment: AMP-dependent Kinase enzyme assay. An in vitro enzyme assay that detects ADP turnover that is directly proportional to AMPK activity. This uses naive AMPK that is activated during the assay with MK-8722. In kind it is functional. The following applies: 30 µM.

Experiment [4] concerns the target Sialic acid-binding Ig-like lectin 9 (Homo sapiens) (UniProt Q9Y336). Kind of experiment: Hs-Siglec9 ALPHAscreen SOP 20170721. As to conditions: 10 µM.
In experiment [5] the test system is Trypanosoma cruzi. Kind of experiment: Trypanosoma cruzi phosphomannomutase and mannose-1-phosphate guanylyltransferase assay. In kind it is functional. As to conditions: 10 µM.
For experiment [6], the target named is T2, Arginase-2, mitochondrial (Homo sapiens) (UniProt P78540).
T2 sequence (whole entry): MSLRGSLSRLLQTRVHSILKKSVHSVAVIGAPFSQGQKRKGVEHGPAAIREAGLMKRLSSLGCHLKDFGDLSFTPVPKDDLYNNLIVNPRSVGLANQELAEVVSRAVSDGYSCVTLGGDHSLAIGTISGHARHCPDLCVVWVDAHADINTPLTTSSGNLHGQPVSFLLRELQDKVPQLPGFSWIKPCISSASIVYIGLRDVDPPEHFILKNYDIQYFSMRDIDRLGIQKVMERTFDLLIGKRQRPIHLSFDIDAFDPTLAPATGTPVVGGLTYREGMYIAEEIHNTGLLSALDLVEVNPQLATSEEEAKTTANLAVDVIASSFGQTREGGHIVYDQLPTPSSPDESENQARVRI
Kind of experiment: in vitro enzyme assay to detect the production of urea directly proportional to the activity of Arginase II. Also: in the data most compounds retested in dose-response had high values. It counts as functional. The following applies: 33.3 µM.

The target of experiment [7] is T3, Proteasome subunit beta (Trypanosoma cruzi) (UniProt O96673).
T3 sequence (whole entry): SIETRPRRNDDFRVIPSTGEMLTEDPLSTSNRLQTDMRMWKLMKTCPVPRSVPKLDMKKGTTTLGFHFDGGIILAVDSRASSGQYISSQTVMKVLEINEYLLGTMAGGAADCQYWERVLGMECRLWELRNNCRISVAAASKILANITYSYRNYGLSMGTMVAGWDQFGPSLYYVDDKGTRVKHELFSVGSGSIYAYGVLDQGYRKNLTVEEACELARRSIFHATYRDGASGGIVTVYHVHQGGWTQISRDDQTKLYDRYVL
Kind of experiment: Trypanosoma cruzi proteasome chymotrypsin-like activity (TcProtChymo) assay. Also: in the data most compounds retested in dose-response had high values. The following applies: 9.37 µM. It counts as functional.

The species named for experiment [8] is Homo sapiens. The experiment can be described thus: To identify inhibition of the IFN signalling (Jak-Stat) pathway via expression of an eGFP reporter gene under the control of an IFN-stimulated response element (ISRE) containing MxA promoter. As to conditions: 30 µM. In kind it is functional. A general note: A reporter such as luciferase makes a cellular process visible.

In experiment [9] the target is T4, Tyrosyl-tRNA synthetase, putative (Trypanosoma cruzi (strain CL Brener)) (UniProt Q4DSP6).
T4 sequence (whole entry): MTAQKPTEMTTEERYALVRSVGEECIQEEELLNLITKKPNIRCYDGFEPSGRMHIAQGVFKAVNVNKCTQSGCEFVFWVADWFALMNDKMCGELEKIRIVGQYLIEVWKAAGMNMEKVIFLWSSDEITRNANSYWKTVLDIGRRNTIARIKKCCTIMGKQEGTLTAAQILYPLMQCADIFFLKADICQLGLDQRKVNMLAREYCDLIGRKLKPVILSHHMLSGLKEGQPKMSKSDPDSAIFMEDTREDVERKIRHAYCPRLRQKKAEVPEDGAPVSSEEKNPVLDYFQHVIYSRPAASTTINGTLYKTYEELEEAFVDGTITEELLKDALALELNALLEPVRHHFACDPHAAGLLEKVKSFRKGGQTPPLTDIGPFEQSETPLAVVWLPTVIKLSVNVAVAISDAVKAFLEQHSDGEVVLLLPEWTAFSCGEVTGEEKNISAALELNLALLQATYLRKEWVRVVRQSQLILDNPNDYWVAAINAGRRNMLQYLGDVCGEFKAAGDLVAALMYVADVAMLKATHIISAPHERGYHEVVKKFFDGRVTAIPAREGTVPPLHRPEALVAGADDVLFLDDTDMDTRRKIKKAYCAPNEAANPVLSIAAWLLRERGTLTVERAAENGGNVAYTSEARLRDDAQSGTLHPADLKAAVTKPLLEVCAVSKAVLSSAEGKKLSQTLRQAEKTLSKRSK
The experiment can be described thus: Trypanosoma cruzi tyrosyl tRNA synthetase (TcYRS) _High Tyrosine SOP. Also: in the data most compounds retested in dose-response had high values. As to conditions: 30 µM. It counts as functional.

The target of experiment [10] is T4, Tyrosyl-tRNA synthetase, putative (Trypanosoma cruzi (strain CL Brener)). The experiment can be described thus: Trypanosoma cruzi tyrosyl tRNA synthetase (TcYRS) SOP. In kind it is functional. The following applies: 30 µM.
Experiment [11] concerns the target Chromo domain-containing protein 1 (Saccharomyces cerevisiae (strain ATCC 204508 / S288c) (Baker's yeast)) (UniProt P32657). Kind of experiment: ScCHD-1 Enzyme Inhibition Assay. Also: in the data most compounds retested in dose-response had high values. In kind it is functional. The following applies: 30 µM.

For some of these results: Measured potencies and affinities stand elsewhere.

Chain of Protein translocase subunit SecA (Escherichia coli (strain K12)) (P10408 whole entry): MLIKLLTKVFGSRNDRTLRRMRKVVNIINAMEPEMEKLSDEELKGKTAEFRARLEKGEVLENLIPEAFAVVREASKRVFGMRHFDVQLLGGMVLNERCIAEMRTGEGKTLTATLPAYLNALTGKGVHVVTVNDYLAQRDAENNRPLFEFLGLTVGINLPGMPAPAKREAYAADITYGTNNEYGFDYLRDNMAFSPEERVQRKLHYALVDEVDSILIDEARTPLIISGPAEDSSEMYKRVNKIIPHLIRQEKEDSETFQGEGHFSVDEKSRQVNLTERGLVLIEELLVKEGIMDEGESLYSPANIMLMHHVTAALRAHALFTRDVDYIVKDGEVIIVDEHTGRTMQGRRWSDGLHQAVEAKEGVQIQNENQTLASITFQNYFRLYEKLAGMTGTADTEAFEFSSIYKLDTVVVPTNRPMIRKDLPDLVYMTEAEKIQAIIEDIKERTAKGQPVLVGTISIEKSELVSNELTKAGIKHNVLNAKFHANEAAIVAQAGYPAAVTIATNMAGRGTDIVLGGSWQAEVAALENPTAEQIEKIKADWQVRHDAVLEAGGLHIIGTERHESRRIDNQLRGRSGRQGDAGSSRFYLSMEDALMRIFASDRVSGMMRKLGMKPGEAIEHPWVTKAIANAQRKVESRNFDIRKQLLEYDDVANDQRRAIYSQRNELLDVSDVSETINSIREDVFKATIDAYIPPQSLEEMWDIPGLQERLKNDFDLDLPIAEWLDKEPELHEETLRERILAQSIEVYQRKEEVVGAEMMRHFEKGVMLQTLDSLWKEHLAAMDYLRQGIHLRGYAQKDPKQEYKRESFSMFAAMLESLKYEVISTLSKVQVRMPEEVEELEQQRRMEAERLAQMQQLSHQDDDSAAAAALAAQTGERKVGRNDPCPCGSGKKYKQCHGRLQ
Chain of Chromo domain-containing protein 1 (Saccharomyces cerevisiae (strain ATCC 204508 / S288c) (Baker's yeast)) (P32657 whole entry, the tested form may be a part): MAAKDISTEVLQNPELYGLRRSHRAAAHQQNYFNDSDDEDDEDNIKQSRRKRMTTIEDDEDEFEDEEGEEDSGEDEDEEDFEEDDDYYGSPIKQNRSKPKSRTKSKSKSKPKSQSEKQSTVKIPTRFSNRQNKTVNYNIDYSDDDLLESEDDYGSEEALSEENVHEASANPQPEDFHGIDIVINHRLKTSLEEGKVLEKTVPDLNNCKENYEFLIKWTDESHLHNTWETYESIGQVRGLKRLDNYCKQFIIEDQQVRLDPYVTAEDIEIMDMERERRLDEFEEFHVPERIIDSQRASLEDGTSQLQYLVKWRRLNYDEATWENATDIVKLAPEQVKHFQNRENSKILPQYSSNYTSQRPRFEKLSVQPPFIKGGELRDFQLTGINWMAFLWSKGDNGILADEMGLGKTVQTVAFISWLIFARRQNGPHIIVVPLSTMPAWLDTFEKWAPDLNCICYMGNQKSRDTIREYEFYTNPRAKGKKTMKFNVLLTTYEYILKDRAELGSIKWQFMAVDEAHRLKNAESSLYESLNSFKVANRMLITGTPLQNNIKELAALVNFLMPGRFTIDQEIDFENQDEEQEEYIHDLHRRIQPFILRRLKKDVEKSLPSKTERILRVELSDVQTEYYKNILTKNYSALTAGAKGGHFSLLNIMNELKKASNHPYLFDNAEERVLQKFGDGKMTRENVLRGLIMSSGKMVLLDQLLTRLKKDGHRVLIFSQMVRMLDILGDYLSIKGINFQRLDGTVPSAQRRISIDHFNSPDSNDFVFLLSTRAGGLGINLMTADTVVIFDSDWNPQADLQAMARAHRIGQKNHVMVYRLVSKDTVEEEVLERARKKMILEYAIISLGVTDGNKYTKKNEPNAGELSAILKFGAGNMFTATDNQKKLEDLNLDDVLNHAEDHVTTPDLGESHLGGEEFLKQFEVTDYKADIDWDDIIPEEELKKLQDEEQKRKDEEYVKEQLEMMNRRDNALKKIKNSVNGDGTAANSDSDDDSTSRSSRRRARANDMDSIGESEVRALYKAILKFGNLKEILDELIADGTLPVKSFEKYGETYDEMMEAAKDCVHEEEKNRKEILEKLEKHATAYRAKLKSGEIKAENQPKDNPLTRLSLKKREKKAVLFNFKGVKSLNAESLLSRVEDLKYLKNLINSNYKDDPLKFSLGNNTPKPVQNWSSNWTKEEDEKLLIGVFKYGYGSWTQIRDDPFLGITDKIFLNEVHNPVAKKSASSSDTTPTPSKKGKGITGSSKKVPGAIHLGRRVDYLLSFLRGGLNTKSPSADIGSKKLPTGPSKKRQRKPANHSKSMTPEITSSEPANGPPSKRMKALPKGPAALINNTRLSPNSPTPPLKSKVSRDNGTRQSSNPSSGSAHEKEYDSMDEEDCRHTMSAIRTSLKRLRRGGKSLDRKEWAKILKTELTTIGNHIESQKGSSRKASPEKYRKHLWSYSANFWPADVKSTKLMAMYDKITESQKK
Chain of Sialic acid-binding Ig-like lectin 9 (Homo sapiens) (Q9Y336 whole entry): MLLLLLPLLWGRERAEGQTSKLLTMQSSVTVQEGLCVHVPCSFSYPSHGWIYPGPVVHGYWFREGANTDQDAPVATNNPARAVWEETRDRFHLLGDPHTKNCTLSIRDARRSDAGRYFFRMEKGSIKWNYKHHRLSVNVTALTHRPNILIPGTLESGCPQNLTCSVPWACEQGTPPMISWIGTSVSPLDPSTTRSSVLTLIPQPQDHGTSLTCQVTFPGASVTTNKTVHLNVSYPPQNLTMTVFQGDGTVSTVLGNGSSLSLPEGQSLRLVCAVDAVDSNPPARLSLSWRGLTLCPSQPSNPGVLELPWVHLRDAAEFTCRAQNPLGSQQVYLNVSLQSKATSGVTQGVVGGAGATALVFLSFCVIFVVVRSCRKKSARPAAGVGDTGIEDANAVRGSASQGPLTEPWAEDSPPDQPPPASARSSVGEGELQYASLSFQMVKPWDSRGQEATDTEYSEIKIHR

On to `CCc1nnc(CNCC2CCCN2c2cccnn2)o1` (stereo unspecified), for which the Percent Effect in experiment [1] was -2.1%; in experiment [2], 0%; in experiment [3], 0.161%; in experiment [4] it was 4.6%; in [5], 2.78%; in experiment [6] it was -2.4%. The Percent Effect in experiment [7] is 5.57%; in experiment [8], 3.42%; in [9] it was 8.33%; in experiment [10] it was 11.1%; in experiment [11], -4.05%.

`Cn1ncc2c(=O)[nH]c(CN3CCCC3Cc3ccccc3)nc21` (stereo unspecified): the Percent Effect in experiment [1] is -2.29%; in [2], 15.8%; in experiment [3] it was -0.517%; in experiment [4], 3.61%; in [5], 9.62%; in experiment [6], -3.24%. The Percent Effect was 2.28% in experiment [7]; 9.4% in [8]; 8.37% in experiment [9]; 18.5% in experiment [10]; -6.42% in experiment [11].

Turning to `COC(=O)c1cccc(C(=O)N2CCN(c3cccc(C)c3C)CC2)n1`, the Percent Effect was -0.0243% in experiment [1]; 20.8% in experiment [2]; -2.32% in experiment [3]; 0.218% in experiment [4]; 2.66% in experiment [5]; 0.645% in experiment [6]. Besides, the Percent Effect is 10.3% in experiment [7]; 87% in [8]; 2.12% in experiment [9]; 11.5% in [10]; -9.48% in experiment [11].

Take `Cc1cccc(C(=O)Nc2ccc(OC3CCN(C)CC3)cc2)c1`: the Percent Effect in [1] is -3.56%; in [2], 7.79%; in [3] it was 6.98%; in experiment [4], 12%; in [5] it was 7.57%; in experiment [6], 22.1%. Also, the Percent Effect is 7.82% in experiment [7]; -1.95% in experiment [8]; 5.38% in experiment [9]; 13.6% in experiment [10]; -8.12% in experiment [11].

As for `O=C(COc1cccc2c1CCC2=O)NCCSc1ccccc1`, the Percent Effect in experiment [1] is -1.44%; in [2], 5.26%; in experiment [3], 7.61%; in experiment [4], -2.93%; in experiment [5], -2.63%; in experiment [6] it was 10.7%. The Percent Effect is 8.92% in [7]; 20.8% in experiment [8]; -2.13% in experiment [9]; 7.79% in experiment [10]; -5.02% in experiment [11].

Regarding `Cc1ccccc1Oc1ncccc1CNS(C)(=O)=O`, the Percent Effect is -5.18% in experiment [1]; 15.6% in [2]; -0.858% in experiment [3]; 12.6% in [4]; 8.16% in [5]; -8.28% in experiment [6]. The Percent Effect in experiment [7] is 1.33%; in experiment [8], 0.0503%; in experiment [9] it was 5.38%; in [10], 11.1%; in experiment [11], -7.62%.

As to `Cc1nc(CN2C[C@@H]3CN(C(=O)c4cnccn4)C[C@@H]3C2)cs1`, the Percent Effect in [1] is -1.57%; in [2] it was 5.48%; in experiment [3], 0.106%; in [4], 5.75%; in [5], -1.79%; in [6] it was -2.79%. In addition, the Percent Effect in experiment [7] is 7.45%; in experiment [8], 7.67%; in experiment [9], 5.21%; in [10] it was 16.1%; in experiment [11] it was -3.57%.

For `Cc1cc(C(=O)NCc2cccnc2OC(C)C)no1`, the Percent Effect is -2.03% in experiment [1]; 8.11% in experiment [2]; -0.722% in [3]; 4.58% in [4]; -5.19% in experiment [5]; 4.41% in experiment [6]. For the same compound, the Percent Effect is 3.42% in experiment [7]; 27.8% in experiment [8]; 6.4% in experiment [9]; 13.6% in experiment [10]; -0.257% in experiment [11].

For the compound `O=C(NCc1cnc2n1CCN(c1ncc(F)cn1)CC2)C1CCC1`, the Percent Effect in [1] was -3.67%; in experiment [2], 0%; in experiment [3] it was 0.174%; in experiment [4] it was 23.6%; in experiment [5], 2.83%; in experiment [6] it was 1.24%. The Percent Effect in experiment [7] is -0.772%; in experiment [8] it was -4.55%; in experiment [9], 4.3%; in experiment [10], 3.7%; in experiment [11], 0.0919%.

On to `Cc1cc(NC(=O)NCc2ccccn2)n(C)n1`, for which the Percent Effect in experiment [1] is -3.34%; in experiment [2], -6.33%; in experiment [3], 3.11%; in experiment [4], 5.94%; in experiment [5] it was 0.103%; in experiment [6], -2.37%. Besides, the Percent Effect in experiment [7] was 15.6%; in [8], -16.7%; in experiment [9] it was 2.08%; in experiment [10] it was 12.7%; in experiment [11], -12.3%.

`Cc1nn(C)c(C)c1C1COCCN1C(=O)c1ccccc1` (stereo unspecified): the Percent Effect in [1] is -2.83%; in experiment [2], 5.2%; in experiment [3], -2.73%; in experiment [4], 2.06%; in experiment [5], 6.74%; in [6], 3.2%. The Percent Effect in [7] was -1.01%; in experiment [8] it was 7.76%; in [9], 2.91%; in [10], 12.2%; in experiment [11], 11.3%.
